For 45 compounds, outcome and AC50 results are on record in PubChem BioAssay (EPA / NIEHS).

Results filed as inconclusive are left out. Some structures have more than one record in an assay (separate samples or runs), and their calls can disagree. The source made the active and inactive calls. How the source made its calls: active means hit-call score of the fitted dose curve at least 0.9, where 1 is the maximum; inconclusive means response in the unintended direction; inactive means score below 0.9.

A short description of assay [1]: TOX21_p53_BLA_p2_viability: Viability Assessment in the Tox21 HCT-116 p53 Agonism Beta-lactamase Assay, Phase 2 (AID 2283591).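 Further: compound exposure lasted 16 h at 37 °C; actives lower the ATP signal meaning cytotoxicity.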 The gist of the method: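 Cytotoxicity readout: CellTiter-Glo ATP luminescence, 30 min at room temperature, after the beta-lactamase read. Cells were HCT116 exposed 16 h at 37C to compounds pin-transferred at 217-fold dilution from DMSO stocks.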

In assay [2] the target is Cellular tumor antigen p53 (Homo sapiens) (UniProt P04637). Briefly: TOX21_p53_BLA_p2_ratio: Tox21 HCT-116 p53 Agonism Beta-lactamase Assay, Ratio, Phase 2 (AID 2283592). In outline: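 In this cell-based reporter format, HCT116 cells were dosed with chemicals delivered from DMSO by 217-fold dilution and incubated 16 h at 37C. Emission at 460 and 530 nm after 2 h CCF4-AM loading provided the ratio, fitted upward versus DMSO.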
Chain of Cellular tumor antigen p53 (Homo sapiens) (P04637 whole entry, looked up): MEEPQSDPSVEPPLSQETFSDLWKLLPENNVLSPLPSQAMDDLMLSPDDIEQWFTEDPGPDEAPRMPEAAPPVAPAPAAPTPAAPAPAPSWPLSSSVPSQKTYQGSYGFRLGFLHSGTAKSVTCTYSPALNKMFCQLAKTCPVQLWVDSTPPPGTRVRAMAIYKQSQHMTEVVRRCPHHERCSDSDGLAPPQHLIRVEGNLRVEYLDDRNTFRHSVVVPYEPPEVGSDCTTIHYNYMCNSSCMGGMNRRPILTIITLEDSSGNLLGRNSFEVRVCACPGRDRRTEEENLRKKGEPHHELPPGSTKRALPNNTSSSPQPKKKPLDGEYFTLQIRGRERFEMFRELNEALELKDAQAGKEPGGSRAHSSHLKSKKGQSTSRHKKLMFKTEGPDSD

Assay [3] is described as follows: TOX21_p53_BLA_p3_viability: Viability Assessment in the Tox21 HCT-116 p53 Agonism Beta-lactamase Assay, Phase 3 (AID 2283593).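 Further: cells exposed to compound for 16 h before reading.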 The gist of the method: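 Cellular ATP was quantified by CellTiter-Glo luminescence, read after 30 min at room temperature. Beforehand, HCT116 cells (4000/well) received compound 5 h post-seeding, 217-fold diluted from DMSO, then incubated 16 h at 37C.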

Assay [4] addresses Cellular tumor antigen p53 (Homo sapiens) (UniProt P04637). Briefly: TOX21_p53_BLA_p3_ratio: Tox21 HCT-116 p53 Agonism Beta-lactamase Assay, Ratio, Phase 3 (AID 2283596). The gist of the method: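 HCT116 p53-bla cells (4000/well) given compound in DMSO (217-fold dilution) after 5 h, incubated 16 h at 37C. CCF4-AM substrate 2 h at room temperature; 460/530 nm emission ratio, gain fitted against DMSO.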

The nature of assay [5]: TOX21_p53_BLA_p4_viability: Viability Assessment in the Tox21 HCT-116 p53 Agonism Beta-lactamase Assay, Phase 4 (AID 2283597).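 Further: hits lower the luminescence signal meaning cytotoxicity.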 The gist of the method:
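We seeded HCT116 p53 reporter cells at 4000/well and waited 5 h. We then added compounds in DMSO at a 217-fold dilution and incubated for 16 h. Viability was read as CellTiter-Glo luminescence after 30 min at RT.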

Assay [6] concerns the target Cellular tumor antigen p53 (Homo sapiens) (UniProt P04637). Briefly: TOX21_p53_BLA_p5_ratio: Tox21 HCT-116 p53 Agonism Beta-lactamase Assay, Ratio, Phase 5 (AID 2283599). In outline:
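Beta-lactamase reporter ratio (blue 460 nm over green 530 nm, 405 nm excitation) after 2 h CCF4-AM loading, in HCT-116 cells exposed 16 h at 37 C to compounds pinned at 217-fold dilution. Increases relative to DMSO baseline scored.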

Assay [7] in a line: TOX21_p53_BLA_p5_viability: Viability Assessment in the Tox21 HCT-116 p53 Agonism Beta-lactamase Assay, Phase 5 (AID 2283600). The gist of the method:
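Compounds, pinned from DMSO at 217-fold dilution, were left on the cells for 16 h. The viability endpoint was ATP content measured by CellTiter-Glo luminescence, where falling signal reflects cytotoxicity.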

For assay [8], the target named is Cellular tumor antigen p53 (Homo sapiens) (UniProt P04637). Briefly: TOX21_p53_BLA_p4_ratio: Tox21 HCT-116 p53 Agonism Beta-lactamase Assay, Ratio, Phase 4 (AID 2283601). The gist of the method: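 Signal is the blue/green (460nm/530nm) ratio of cleaved versus uncleaved CCF4-AM substrate, read after 2 h substrate loading. Cells were HCT116 carrying the p53-responsive beta-lactamase reporter, dosed 16 h at 37C, 5% CO2; CellTiter-Glo measured in parallel.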

Turning to `CCc1cc(C(C)(C)C)c(O)c(C(C)(C)C)c1`, the compound was classed as inactive in assay [1], in assay [2], in assay [3], in assay [4], in assay [5] and in assay [6]. Besides, the compound was called inactive in assay [7] and in assay [8].

As to `CSCCC=O`, the compound was called inactive in assay [1], in assay [2], in assay [3], in assay [4], in assay [6] and in assay [7]. In addition, the result in assay [8] was inactive.

Turning to `CCOC(=O)c1ccc(N)cc1`, the compound was called inactive in assay [1], in assay [2], in assay [3], in assay [4], in assay [6] and in assay [8].

As to `COCCOC(=O)c1ccccc1C(=O)OCCOC`, the compound was classed as inactive in assay [1], in assay [2], in assay [3], in assay [4], in assay [5] and in assay [6]. Further, the call in assay [7] and in assay [8] was inactive.

For the compound `O=C(O)CCCCCCCCC(=O)O`, the compound was called inactive in assay [1], in assay [2], in assay [3], in assay [4], in assay [5] and in assay [6]. For the same compound, the result in assay [7] and in assay [8] was inactive.

Take `O=C(Nc1ccc2c(c1)Cc1ccccc1-2)C(F)(F)F`: the compound was classed as inactive in assay [1], in assay [2], in assay [3], in assay [4], in assay [5] and in assay [6]. Besides, the compound was called inactive in assay [7].

`O=C(O)CCCCCCCCCCCC(=O)O`: the call in assay [1], in assay [2], in assay [3], in assay [4], in assay [5] and in assay [6] was inactive. Besides, in assay [7], the result was inactive.

As to `COc1ccccc1[N+](=O)[O-]`, the compound was called inactive in assay [1], in assay [2], in assay [3], in assay [4], in assay [6] and in assay [8].

With `Cc1[nH]c(=O)c(C#N)cc1-c1ccncc1`, the compound was called inactive in assay [1], in assay [2], in assay [3], in assay [4], in assay [5] and in assay [6]. Further, the compound was classed as inactive in assay [7] and in assay [8].

Turning to `C=C(C)C(=O)OCCOC1CC2CC1C1C=CCC21` (stereo unspecified), the result in assay [2], in assay [3], in assay [4], in assay [5], in assay [6] and in assay [7] was inactive.

Consider `C1CCOC1`, for which the call in assay [1], in assay [3], in assay [4] and in assay [8] was inactive.

On to `C[Si](C)(C)O[Si](C)(C)C`, for which the result in assay [2], in assay [3], in assay [4], in assay [5], in assay [6] and in assay [7] was inactive.

Take `CCOc1ccccc1O`: the call in assay [1], in assay [2], in assay [6], in assay [7] and in assay [8] was inactive.

Consider `FC(F)(F)COCC(F)(F)F`, for which the outcome in assay [2], in assay [3], in assay [4], in assay [6], in assay [7] and in assay [8] was inactive.

On to `Cc1ccc(S(=O)(=O)Oc2ccc(N=Nc3ccc(-c4ccc(N=Nc5c(O)ccc6cc(S(=O)(=O)O)cc(S(=O)(=O)O)c56)c(C)c4)cc3C)cc2)cc1`, for which the outcome in assay [2], in assay [3], in assay [4], in assay [5], in assay [6] and in assay [7] was inactive. Also, the outcome in assay [8] was inactive.

Take `CCCOC(=O)c1c(Cl)c(Cl)c(Cl)c(Cl)c1C(=O)OCCC`: the result in assay [2] was inactive.

On to `CC/C=C\CCOC(=O)CC`, for which the outcome in assay [3], in assay [4], in assay [6] and in assay [8] was inactive.

With `CC(=O)NCCO`, the outcome in assay [2], in assay [4], in assay [5] and in assay [7] was inactive.

As for `CC(C)c1ccccc1O`, the result in assay [2], in assay [3], in assay [4], in assay [5] and in assay [7] was inactive.

Regarding `c1ccc(Oc2ccccc2)cc1`, the outcome in assay [2], in assay [3], in assay [4], in assay [5], in assay [6] and in assay [8] was inactive.

Turning to `C1CCCCC1`, the outcome in assay [1], in assay [5], in assay [6], in assay [7] and in assay [8] was inactive.

Regarding `CCCCCCCCCCCCN1CCCCCC1=O`, the result in assay [2], in assay [3], in assay [4], in assay [6] and in assay [8] was inactive.

`COC(CC(C)CCCC(C)(C)O)OC` (stereo unspecified): the outcome in assay [1], in assay [5] and in assay [6] was inactive.

For the compound `CC(C)CC(C)CC(O)CC(C)C` (stereo unspecified), the result in assay [2], in assay [3], in assay [4], in assay [5], in assay [6] and in assay [7] was inactive. In assay [8], the result was inactive.

As to `CCc1ncc(C)[nH]1`, the outcome in assay [1], in assay [4], in assay [5], in assay [6], in assay [7] and in assay [8] was inactive.

Turning to `COc1ccccc1N=Nc1c(S(=O)(=O)O)cc2cc(S(=O)(=O)O)cc(NC(C)=O)c2c1O`, the outcome in assay [2], in assay [3], in assay [4], in assay [5], in assay [6] and in assay [8] was inactive.

With `C[N+](C)(C)CCCCCC[N+](C)(C)C`, the outcome in assay [2], in assay [5], in assay [6] and in assay [8] was inactive.

One may read the AC50 as the concentration giving half of the maximal activity seen. Regarding `c1ccc2cc(Nc3ccc(Nc4ccc5ccccc5c4)cc3)ccc2c1`, the result in assay [2], in assay [3], in assay [4], in assay [5], in assay [6] and in assay [7] was inactive. The outcome in assay [8] was inactive. The AC50 in assay [4] was 73.5 µM (active).

On to `C=C[Si]1(C)O[Si](C)(C=C)O[Si](C)(C=C)O[Si](C)(C=C)O1` (stereo unspecified), for which the result in assay [2], in assay [3], in assay [4], in assay [7] and in assay [8] was inactive.

Take `CC(C)CCCCCCc1ccc(OCCOCCO)cc1`: the compound was called inactive in assay [3], in assay [4], in assay [5], in assay [6], in assay [7] and in assay [8].

With `C[C@H]1C[C@@H](O)CC(C)(C)C1`, the result in assay [2], in assay [4] and in assay [6] was inactive.

For `CCCCCCCCN1CCCC1=O`, the result in assay [4], in assay [6], in assay [7] and in assay [8] was inactive.

As to `CC(C)CCCCCCCCCCCCCCC(=O)O`, the outcome in assay [2], in assay [3], in assay [4], in assay [6] and in assay [8] was inactive.

As to `CC(C)C[C@H](NC(=O)OCC1c2ccccc2-c2ccccc21)C(=O)O`, the result in assay [2], in assay [5], in assay [6] and in assay [7] was inactive.

In the case of `CCCC(C)C(O)CC` (stereo unspecified), the outcome in assay [2], in assay [3], in assay [4], in assay [5] and in assay [8] was inactive.

For the compound `Cc1cc(CCC(=O)OCCOCCOCCOC(=O)CCc2cc(C)c(O)c(C(C)(C)C)c2)cc(C(C)(C)C)c1O`, the result in assay [2], in assay [3] and in assay [7] was inactive.

For `Nc1ccn([C@H]2CS[C@@H](CO)O2)c(=O)n1`, the outcome in assay [2], in assay [4] and in assay [6] was inactive.

On to `CCc1ccc(O)c(OC)c1`, for which the call in assay [3] and in assay [6] was inactive.

Consider `COc1ccc(N)c([N+](=O)[O-])c1`, for which the result in assay [3], in assay [4], in assay [6], in assay [7] and in assay [8] was inactive.

Consider `CCCCCCCCCCCCCCCC(=O)OC/C=C(C)/C=C/C=C(C)/C=C/C1=C(C)CCCC1(C)C`, for which the compound was called inactive in assay [1], in assay [3], in assay [4] and in assay [7].

As to `COc1ccc(N=Nc2cc(C)c(N=Nc3ccc(S(=O)(=O)O)cc3)cc2OC)cc1`, the result in assay [1], in assay [3], in assay [4], in assay [5], in assay [6] and in assay [7] was inactive.

With `CCC(=O)O[C@@H]1C[C@H]2CC[C@]1(C)C2(C)C`, the outcome in assay [4], in assay [6] and in assay [8] was inactive.

In the case of `CCN(CC)C(=O)N(CC)CC`, the result in assay [2], in assay [3], in assay [4], in assay [5] and in assay [7] was inactive.

As for `C=CCOC(=O)CCCCCC`, the outcome in assay [1], in assay [4], in assay [5] and in assay [8] was inactive.

`C[C@H](CCC(=O)NCC(=O)O)[C@H]1CC[C@H]2[C@@H]3[C@H](O)C[C@@H]4C[C@H](O)CC[C@]4(C)[C@H]3C[C@H](O)[C@]12C`: the result in assay [1], in assay [4], in assay [5], in assay [6], in assay [7] and in assay [8] was inactive.
